# Results as given in PubChem BioAssay.
# Active and inactive are the calls of the source.
# Legend:
# [1] = small molecules captured by biotinylated probe aFSTL3 – biochemical, small-molecule microarray, fluorescence 635/667, stem cell growth factor project, primary screen (AID 1064); details: higher = more signal;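 further: measures binding of the biotinylated anti-FSTL3 antibody to printed compounds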
# [2] = binders from COS7 lysate, DM2A8 probe, primary screen, torsin A project, cell lysate, small-molecule microarray, fluorescence 635/667 (AID 1065); details: higher = more signal, COS7 lysate expressing mutant human TOR1A
# [3] = small molecules captured by biotinylated probe aFGF2 – biochemical, small-molecule microarray, fluorescence 635/667, stem cell growth factor project, primary screen (AID 1067); details: higher = more signal;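 further: measures binding of biotinylated aFGF2 protein to printed compounds on slides; z-score merges feature fluorescence and signal-to-noise across triplicate slides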
# [4] = small molecules captured by biotinylated probe aFGF10 – biochemical, small-molecule microarray, fluorescence 635/667, stem cell growth factor project, primary screen (AID 1071); details: higher = more signal;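 further: score merges 667 nm spot intensity and signal to noise from triplicate slides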
# [5] = molecular target: Neurogenic locus notch homolog protein 2 (Homo sapiens) (UniProt Q04721); assay: small molecules binding Notch2 protein – biochemical, small-molecule microarray, 635 nm fluorescence, stem cell growth factors, primary screen (AID 1073); details: higher = more signal
# [6] = molecular target: Pro-neuregulin-1, membrane-bound isoform (Homo sapiens) (UniProt Q02297); assay: small molecules binding neuregulin-1 protein – biochemical, small-molecule microarray, fluorescence 635/667, psychiatric disease protein project, primary screen (AID 1075); details: NRG1 binding, 635 nm fluorescence, higher = more signal;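 further: score combines 667 nm spot fluorescence with signal to noise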
# Pro-neuregulin-1, membrane-bound isoform (Homo sapiens), sequence (Q02297 whole entry, looked up, the tested form may be a part, canonical isoform): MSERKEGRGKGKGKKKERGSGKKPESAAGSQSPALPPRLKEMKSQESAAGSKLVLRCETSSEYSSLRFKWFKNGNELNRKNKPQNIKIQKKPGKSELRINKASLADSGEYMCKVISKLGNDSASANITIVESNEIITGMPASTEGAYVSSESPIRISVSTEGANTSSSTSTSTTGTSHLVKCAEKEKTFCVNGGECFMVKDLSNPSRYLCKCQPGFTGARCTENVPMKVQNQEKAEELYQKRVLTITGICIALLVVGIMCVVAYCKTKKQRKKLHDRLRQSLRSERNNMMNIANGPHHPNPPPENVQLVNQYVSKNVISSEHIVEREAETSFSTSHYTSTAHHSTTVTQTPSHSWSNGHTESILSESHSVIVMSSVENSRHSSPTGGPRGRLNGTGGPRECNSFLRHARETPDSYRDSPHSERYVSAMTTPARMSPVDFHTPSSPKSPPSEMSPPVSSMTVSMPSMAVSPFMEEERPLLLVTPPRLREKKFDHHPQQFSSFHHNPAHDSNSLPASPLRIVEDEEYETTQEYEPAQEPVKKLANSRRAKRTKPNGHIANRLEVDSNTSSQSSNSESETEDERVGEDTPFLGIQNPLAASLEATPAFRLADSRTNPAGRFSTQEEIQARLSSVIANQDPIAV
# [7] = tested on: Neuregulin-1 EGF-like domain; assay: small molecules binding NRG1 EGF domain – biochemical, small-molecule microarray, 635 nm fluorescence, primary screen (AID 1081); details: higher = more signal;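 further: binding of the protein to compounds printed on small-molecule microarray slides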
# [8] = FRG1 expression reporter modulators in myotubes – cell-based, C2C12 myotubes, firefly/Renilla luciferase, luminescence, FRG1 inhibition for FSHD, primary screen (AID 1084); details: FRG1 promoter luciferase, higher = more signal, called active from +8 up or from −8 down
# [9] = small molecules captured by biotinylated probe aFST – biochemical, small-molecule microarray, fluorescence 635/667, stem cell growth factor project, primary screen (AID 1086); details: higher = more signal;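 further: score merges 667 nm fluorescence with signal-to-noise of each printed compound spot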
# [10] = binders of probe aHhip on microarray, primary screen, stem cell growth factor project, biochemical, small-molecule microarray, fluorescence 635/667 (AID 1087); details: higher = more signal;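 further: score merges spot fluorescence at 667nm with spot signal to noise ratio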
# [11] = tested on: PRMT1 (protein arginine N-methyltransferase 1); assay: small molecules binding arginine methyltransferase PRMT1 – biochemical, small-molecule microarray, 635 nm fluorescence, primary screen (AID 1088); details: higher = more signal;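 further: binding of Prmt1 protein to compounds spotted on small-molecule microarray slides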
# [12] = growth effects on S. cerevisiae YJM789 – YJM789 clinical isolate, OD600, 24 h, basal, primary screen (AID 1089); details: higher = more signal, called active from +8 up or from −8 down;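 further: growth of clinical yeast isolate S. cerevisiae YJM 789 seeded 1000 cells per well; test concentration not given here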
# [13] = S. pombe growth modifiers, basal conditions – strain 972, OD600, 24 h, no modulator, primary screen (AID 1090);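 further: basal condition with compound alone and no growth modifier present; test concentration not given here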; details: S. pombe 972 growth, higher = more signal, called active from +8 up or from −8 down
# [14] = budding yeast growth modifiers under rapamycin – strain BY4716, OD600, 96 h, primary screen (AID 1091); further: test concentration not given here; details: S. cerevisiae BY4716 + rapamycin, higher = more signal, called active from +8 up or from −8 down
# [15] = molecular target: Torsin-1A-interacting protein 2 (Homo sapiens) (UniProt Q8NFQ8); assay: small molecules binding lysate-expressed LULL1 – cell lysate, human LULL1 lysate, 635/667 nm fluorescence, primary screen (AID 1092); details: small-molecule microarray, hLULL1 lysate binding, 635 nm fluorescence; higher = more signal;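 further: probe is lysate of COS7 cells overexpressing human LULL1; score merges per-feature 667 nm fluorescence with signal-to-noise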
# Torsin-1A-interacting protein 2 (Homo sapiens), sequence (Q8NFQ8 whole entry, looked up): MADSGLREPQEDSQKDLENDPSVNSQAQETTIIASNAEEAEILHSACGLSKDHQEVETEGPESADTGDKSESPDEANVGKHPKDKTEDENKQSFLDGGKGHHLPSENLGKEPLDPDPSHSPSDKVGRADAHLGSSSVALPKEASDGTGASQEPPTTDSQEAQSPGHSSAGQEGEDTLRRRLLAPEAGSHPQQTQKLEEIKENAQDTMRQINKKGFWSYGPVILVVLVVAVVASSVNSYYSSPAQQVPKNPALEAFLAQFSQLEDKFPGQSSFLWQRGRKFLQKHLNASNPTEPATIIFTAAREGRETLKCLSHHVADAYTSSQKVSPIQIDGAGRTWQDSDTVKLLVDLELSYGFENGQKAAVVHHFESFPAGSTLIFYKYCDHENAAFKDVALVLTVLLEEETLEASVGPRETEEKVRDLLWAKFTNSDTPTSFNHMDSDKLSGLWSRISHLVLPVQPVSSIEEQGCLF
# [16] = optical density change of DRC41 E. coli – strain DRC41, OD650, 24 h, E. coli filamentation project, primary screen (AID 1093);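 further: MC1000 strain lacking acrAB efflux and sulA so SOS filamentation is blocked; test concentration not given here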; details: E. coli DRC41 growth, higher = more signal, called active from +8 up or from −8 down
# [17] = probe aLefty2 binding to arrayed compounds – biochemical, biotinylated probe, 635/667 nm fluorescence, primary screen (AID 1094); details: small-molecule microarray, higher = more signal;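 further: score merges spot fluorescence near 667 nm with spot signal-to-noise ratio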
# [18] = tested on: Noggin (protein binding on small-molecule microarray); assay: small molecules binding Noggin protein – biochemical, 635/667 nm fluorescence, primary screen (AID 1095); details: 635 nm fluorescence, higher = more signal;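 further: score merges 667 nm feature fluorescence with signal to noise over triplicate slides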
# [19] = molecular target: Neurogenic locus notch homolog protein 3 (Homo sapiens) (UniProt Q9UM47); assay: small molecules binding NOTCH3 protein – biochemical, 635/667 nm fluorescence, primary screen (AID 1096); details: small-molecule microarray, 635 nm fluorescence, higher = more signal
# Neurogenic locus notch homolog protein 3 (Homo sapiens), sequence (Q9UM47 whole entry, looked up): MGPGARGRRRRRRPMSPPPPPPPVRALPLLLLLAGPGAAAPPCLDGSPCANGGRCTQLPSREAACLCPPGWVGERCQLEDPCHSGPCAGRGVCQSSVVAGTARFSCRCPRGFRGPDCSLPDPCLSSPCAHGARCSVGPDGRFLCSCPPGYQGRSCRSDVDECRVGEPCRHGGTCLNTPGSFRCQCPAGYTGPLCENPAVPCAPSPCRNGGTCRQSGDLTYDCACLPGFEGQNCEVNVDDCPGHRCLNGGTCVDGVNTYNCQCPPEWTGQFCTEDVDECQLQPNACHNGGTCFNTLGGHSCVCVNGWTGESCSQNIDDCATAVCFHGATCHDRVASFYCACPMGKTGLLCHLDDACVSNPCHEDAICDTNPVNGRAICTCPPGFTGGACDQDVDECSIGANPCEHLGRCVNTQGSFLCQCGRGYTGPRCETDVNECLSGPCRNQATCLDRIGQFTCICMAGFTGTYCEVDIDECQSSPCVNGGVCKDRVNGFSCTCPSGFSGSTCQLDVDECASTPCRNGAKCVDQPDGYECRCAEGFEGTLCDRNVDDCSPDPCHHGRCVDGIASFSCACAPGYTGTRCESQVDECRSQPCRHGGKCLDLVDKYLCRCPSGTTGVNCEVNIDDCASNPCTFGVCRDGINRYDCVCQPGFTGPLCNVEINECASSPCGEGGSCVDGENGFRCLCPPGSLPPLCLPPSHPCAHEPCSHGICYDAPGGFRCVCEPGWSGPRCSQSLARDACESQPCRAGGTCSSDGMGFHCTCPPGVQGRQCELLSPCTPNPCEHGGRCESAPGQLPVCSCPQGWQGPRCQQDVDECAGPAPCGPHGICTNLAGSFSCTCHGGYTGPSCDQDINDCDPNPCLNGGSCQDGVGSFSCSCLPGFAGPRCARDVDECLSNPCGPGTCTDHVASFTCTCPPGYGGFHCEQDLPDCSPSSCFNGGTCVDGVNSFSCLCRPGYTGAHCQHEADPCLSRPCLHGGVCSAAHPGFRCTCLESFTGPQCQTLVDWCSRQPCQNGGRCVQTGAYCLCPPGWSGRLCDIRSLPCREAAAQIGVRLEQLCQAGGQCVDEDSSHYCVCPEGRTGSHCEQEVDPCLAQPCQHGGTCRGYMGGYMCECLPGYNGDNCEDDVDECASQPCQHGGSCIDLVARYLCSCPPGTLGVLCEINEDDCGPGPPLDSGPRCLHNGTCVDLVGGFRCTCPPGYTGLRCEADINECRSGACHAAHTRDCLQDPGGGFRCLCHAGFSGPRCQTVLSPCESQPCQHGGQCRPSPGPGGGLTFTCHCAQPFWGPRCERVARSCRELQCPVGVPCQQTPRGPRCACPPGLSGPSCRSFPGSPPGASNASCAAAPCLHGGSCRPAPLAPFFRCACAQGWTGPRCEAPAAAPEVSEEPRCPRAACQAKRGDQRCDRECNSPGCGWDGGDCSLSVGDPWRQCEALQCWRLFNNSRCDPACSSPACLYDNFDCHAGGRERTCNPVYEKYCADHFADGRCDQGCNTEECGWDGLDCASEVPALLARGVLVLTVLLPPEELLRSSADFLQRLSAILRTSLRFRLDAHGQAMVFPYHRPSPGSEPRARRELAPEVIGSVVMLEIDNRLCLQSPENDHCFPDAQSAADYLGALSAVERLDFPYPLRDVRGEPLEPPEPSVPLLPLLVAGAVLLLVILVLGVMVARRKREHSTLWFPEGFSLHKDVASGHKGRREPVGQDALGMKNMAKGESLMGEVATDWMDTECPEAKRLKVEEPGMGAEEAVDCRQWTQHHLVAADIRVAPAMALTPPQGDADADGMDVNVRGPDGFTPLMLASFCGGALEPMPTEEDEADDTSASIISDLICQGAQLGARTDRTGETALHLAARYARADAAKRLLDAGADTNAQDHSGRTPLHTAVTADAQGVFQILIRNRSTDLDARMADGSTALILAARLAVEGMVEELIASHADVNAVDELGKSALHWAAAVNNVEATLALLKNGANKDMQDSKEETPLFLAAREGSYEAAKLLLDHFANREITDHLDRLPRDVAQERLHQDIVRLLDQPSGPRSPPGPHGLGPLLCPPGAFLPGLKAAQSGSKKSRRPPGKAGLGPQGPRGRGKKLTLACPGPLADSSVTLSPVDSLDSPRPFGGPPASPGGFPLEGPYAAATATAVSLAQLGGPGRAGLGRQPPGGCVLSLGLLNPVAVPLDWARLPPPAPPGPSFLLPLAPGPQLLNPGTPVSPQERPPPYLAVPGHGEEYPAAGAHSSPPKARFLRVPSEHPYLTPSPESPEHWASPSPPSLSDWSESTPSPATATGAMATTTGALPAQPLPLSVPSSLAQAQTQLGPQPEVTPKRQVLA
# [20] = probe aEGFR binding to arrayed compounds – biochemical, biotinylated probe, 635/667 nm fluorescence, primary screen (AID 1097); details: small-molecule microarray, higher = more signal;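 further: probe is a biotinylated anti-EGFR antibody binding compounds printed on slides; score combines fluorescence near 667 nm and signal to noise of each spot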
Structure (SMILES),composite z-score [1],composite z-score [2],composite z-score [3],composite z-score [4],composite z-score [5],composite z-score [6],composite z-score [7],z-score [8],composite z-score [9],composite z-score [10],composite z-score [11],z-score [12],z-score [13],z-score [14],composite z-score [15],z-score [16],composite z-score [17],composite z-score [18],composite z-score [19],composite z-score [20]
CN(C)CCCNC(=O)[C@@H]1c2ccccc2C(=O)N(Cc2ccccc2C(F)(F)F)[C@H]1c1ccc(CO)cc1,1,-0.335,-0.0416,-0.702,-1.03,1.01,-0.23,-1.28 (inactive),-0.0464,-0.149,0.986,0.0389 (inactive),-1.28 (inactive),-0.461 (inactive),0.767,1.53 (inactive),0.0518,-0.396,-0.704,-0.213
O=C1C[C@@](C(=O)NC2CC2)(c2ccc([N+](=O)[O-])cc2)[C@@H](c2ccc(CO)cc2)N1C1CCCCC1,-0.281,0.286,0.0626,0.907,0.804,1.81,1.3,-0.534 (inactive),0.832,0.164,1.52,-1.19 (inactive),-2.19 (inactive),-2.54 (inactive),3.12,0.778 (inactive),-0.0139,1.74,1.07,-0.0828
C=CCOC(=O)[C@H]1[C@@H]2C(=O)O[C@@H](c3ccccc3)[C@@H](c3ccccc3)N2[C@@H](c2ccc(OCCOC(=O)[C@@H]3C[C@@H]4C(=O)N[C@@H](CCCC[N+](C)(C)C)C(=O)N4[C@@H]3c3ccc(O)cc3)cc2)[C@]12C(=O)Nc1ccc(I)cc12,-0.291,0.857,0.0559,0.719,1.24,1.44,1.11,0.687 (inactive),0.365,-0.0088,1.53,2.31 (inactive),-1.21 (inactive),1.34 (inactive),2.44,-1.94 (inactive),-0.09,1.31,1.14,0.06
O=C1OCCC=C[C@H]2OC34C=CCN(c5ccc6ccccc6c5)C(=O)[C@H]3N(CCO)C(=O)[C@@H]4C12 (stereo not given in full),-0.562,-0.171,-0.119,-0.175,-0.397,-0.863,0.464,0.149 (inactive),-0.847,-0.672,-0.3,-0.735 (inactive),-0.737 (inactive),-0.171 (inactive),-0.686,-0.021 (inactive),-0.314,-0.251,0.301,-0.0353
CC(C)NC(=O)[C@@H]1c2ccccc2C(=O)N(Cc2ccccc2C(F)(F)F)[C@H]1c1ccc(CO)cc1,-0.804,0.313,0.0553,-0.0635,-0.409,-0.774,0.837,-1.26 (inactive),0.618,-0.668,-0.123,-0.202 (inactive),0.163 (inactive),-1.04 (inactive),2.36,-0.327 (inactive),-0.241,-0.238,0.0828,0.668
